Compounds with a hit are over-represented: about 2.8% of the library has one in this group of screens.
IP6K1 inh: blocks human inositol hexakisphosphate kinase 1; activity change, % (series mostly up to about 58 µM); Q92551; actives 0.81% (n = 140,000); IP6K1 kinase, ADP-Glo luminescence, 2 h; active compounds read low; in the data active means activity change below about -25%; further: on the % scale 0 is the no-effect control and ±100 the full control effect
Target sequence (Q92551 whole entry, looked up): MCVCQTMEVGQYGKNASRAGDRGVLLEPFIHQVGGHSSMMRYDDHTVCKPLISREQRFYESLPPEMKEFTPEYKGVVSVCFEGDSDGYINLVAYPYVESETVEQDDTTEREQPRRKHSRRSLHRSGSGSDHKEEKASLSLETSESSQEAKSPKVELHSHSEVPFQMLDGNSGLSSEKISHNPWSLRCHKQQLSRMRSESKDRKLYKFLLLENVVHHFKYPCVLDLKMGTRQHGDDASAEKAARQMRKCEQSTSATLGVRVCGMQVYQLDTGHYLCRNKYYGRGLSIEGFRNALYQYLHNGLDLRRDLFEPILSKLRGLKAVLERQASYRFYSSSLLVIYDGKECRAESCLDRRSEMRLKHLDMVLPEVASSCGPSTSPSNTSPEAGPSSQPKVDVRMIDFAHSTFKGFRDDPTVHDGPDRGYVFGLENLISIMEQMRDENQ
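ADP-Glo luminescence measures ADP made by human IP6K1 during a 2 h RT reaction with ATP/IP6 (mix at 1.3 mM/130 uM); top library doses 57.5 and 19.1 uM final.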
KDM5B inh: blocks human KDM5B histone demethylase activity | Q9UGL1 | KDM5B demethylase, FDH-coupled NADH fluorescence (FDH is formaldehyde dehydrogenase) | Potency, µM (series often up to 57.7 µM), hits mostly inhibitors | actives 2.6% (n = 220,000) | AID 1347165; active means well fitted inhibition curve with a large enough effect; inconclusive means small, poorly fitted or top-dose-only effect; inactive means no such curve, though single readings can be large or run the other way; further: potency means the concentration at half of the fitted maximal effect; 0% is about no effect; nearly all actives have a fitted effect of over 70% in size
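Measured: NADH fluorescence change, 30 min, RT. System: KDM5BΔAP 200 nM final, H3K4me3 peptide, α-KG, Fe(II), ascorbate, NAD⁺ plus FDH, pH 7.5 HEPES. Compounds: titrated, 10 min pre-incubation with enzyme.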
Numbers without * were called inactive; i = inactive; ? = inconclusive; . = no result given.

SMILES | IP6K1 inh | KDM5B inh
O=C(Nc1ccc(Cl)cc1)N1CCN(c2nccc(Nc3ccccc3F)n2)CC1 | -8 | .
Cc1nc2cnccn2c1C(=O)N1CCOCC1 | 6 | .
COc1ncc(-c2nccc3c(=O)cc(N4CCN(C)CC4)oc23)cn1 | 9 | 35µM*
O=C(NCc1nnc2ccc(-c3ccccc3)nn12)c1ccco1 | 4 | 28µM*
O=C(NCc1ccccn1)[C@H]1CN(Cc2ccccc2)C[C@H]1C(=O)O | 0 | i
COc1cccc(C(=O)N2CCC(CCOc3ccc(F)cc3)C2)c1 (centres undefined) | -2 | .
Cc1ccc(CC(=O)NCc2nnc3cc(-c4nc(C)no4)ccn23)cc1 | 7 | ?
Cn1ncc2c(C(=O)Nc3cccc(F)c3)cc(-c3cccc(F)c3)nc21 | 2 | .
COc1ccc(OC2CCN(C(C)=O)CC2)c(C(=O)NCc2csc(C(C)C)n2)c1 | -4 | ?
O=C(Nc1cccc(F)c1)Nc1ccc2n(c1=O)C[C@H]1C[C@@H]2CN(C(=O)c2ccc(F)cc2)C1 | -4 | 28µM*
CC(C)NC(=O)NC(=O)COC(=O)C1COc2ccccc2O1 (centres undefined) | . | i
O=C(c1ccc(C(F)(F)F)cc1)N1CCN(C(=O)c2nc3cccnc3n(C3CCCC3)c2=O)CC1 | -5 | .
O=c1cc(N2CCOCC2)nc2c3ccccc3ccn12 | -10 | .
Cc1cn2nc(C(=O)NCc3ccc(C(C)C)cc3)cc2c(N2CCCC2)n1 | 20 | 35µM*
COc1cccc(C(=O)NC2CCN(c3nccc(Nc4ccccc4Cl)n3)CC2)c1 | -1 | .
Cn1ncc2c(C(=O)NCC(F)F)cc(-c3ccc(C(F)(F)F)cc3)nc21 | -5 | .
Cc1nc(NC2CCCCC2)ncc1C(=O)O | -12 | 32µM*
N#Cc1ccc(CN2CCC[C@H]2c2nc(-c3ccnc(N4CCOCC4)c3)no2)cc1 | 10 | 35µM*
COCCNc1ncc(-c2ccc(OC)c(OC)c2)c2c1OCC2 | -2 | 35µM*
O=C(Cc1c[nH]c2ncc(-c3ccccc3)cc12)NCCc1ccccc1 | -10 | i
COCC(=O)N1CCC(N2C(=O)c3c(c(C)nn3-c3ccccc3)C2C2CC2)C1 (centres undefined) | -3 | .
COc1ccc(-c2noc([C@@H](C)NC(=O)c3nc4ccccc4s3)c2C(=O)O)cc1 | -6 | ?
Cc1ccc([S+](=O)([O-])N2CCCC(C(=O)N3CCC4(CC3)CC(=O)Nc3ccccc3O4)C2)cc1 (centres undefined) | -1 | .
CCCCOC(=O)N1C[C@@H](C(=O)OCC)[C@@H]2Oc3cc(OC)ccc3[C@@H]21 | 3 | .
COc1cc(CNn2cnnc2)cc(Cl)c1OCc1ccccc1 | . | i
SMILES | IP6K1 inh | KDM5B inh
COc1ccc(CC(=O)N2CCN(c3nccc(Nc4ccc(OC)cc4)n3)CC2)cc1 | -17 | .
Cc1cn2nc(C(=O)NCC(C)c3ccccc3)cc2c(N2CCSCC2)n1 (centres undefined) | -15 | ?
COc1ccc(N2C(=O)CSC23CCN(C(=O)c2cccc(OC)c2)CC3)cc1 | -8 | i
CC(=O)Nc1cccc(-c2cnc3n[nH]c(-c4ccc(F)cc4C)c3n2)c1 | 17 | 35µM*
COc1ccc(Cl)cc1-c1ccc2c(n1)CN(CCOc1ccccc1)C(=O)CO2 | -12 | ?
CC(=O)Nc1ccc(NC(=O)CCNc2c(-c3ccc(F)cc3)nc3cnccn23)cc1 | 3 | 28µM*
Cc1ccc(C(=O)N2CCN(c3cc(-c4ccccc4)[nH]n3)CC2)cc1F | 3 | i
C/C(=N\N=C(N)N)c1cc(NC(=O)CCCCCCCCC(=O)Nc2cc(/C(C)=N/N=C(N)N)cc(/C(C)=N/N=C(N)N)c2)cc(/C(C)=N/N=C(N)N)c1 | -15 | .
Cc1cccc(CN2CCN(Cc3nc(-c4cccs4)oc3C)CC2CCO)n1 (centres undefined) | 3 | 25µM*
CCOCCNC(=O)c1cc(-c2cccc(C(F)(F)F)c2)c2cccn2n1 | 11 | .
CCOc1cc(-c2nc(C3CC(=O)N(c4ccc(F)c(Cl)c4)C3)no2)cc(OCC)c1OCC (centres undefined) | 2 | ?
O=C(O)CCCC(=O)N[C@H]1CO[C@H]2[C@@H]1OC[C@@H]2Nc1nccc(-c2cccc(F)c2)n1 | -9 | 35µM*
